Results from the supplement of paper PMC11026393.

Tested on: SH-SY5Y
Assay: difference in mean normalized H2B-mRuby nuclear fluorescence intensity relative to DMSO control (normalized intensity difference (DMSO = 0)); higher = stronger increase in transgene reporter fluorescence
Settings: 24 h
Procedure: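 Cancer cell lines stably expressing H2B-mRuby2 from a lentiviral PGK promoter were treated with each drug for 24 h and imaged on a Leica DMI8 (ex 541-551 / em 565-605 nm). Nuclei were segmented in CellProfiler. The value is the difference in mean per-nucleus normalized H2B-mRuby intensity versus DMSO-treated cells (about 3 repeats x 4 fields). Doxorubicin is itself fluorescent. Dasatinib is in nM.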

## Nc1ncn([C@@H]2O[C@H](CO)[C@@H](O)[C@H]2O)c(=O)n1 (concentration unit: uM)
concentration: 1
  difference: 0.0451
concentration: 2.5
  difference: 0.0373
concentration: 5
  difference: 0.0486
concentration: 10
  difference: 0.0991
concentration: 20
  difference: 0.0901

## COc1cc2ncnc(Nc3ccc(F)c(Cl)c3)c2cc1OCCCN1CCOCC1 (concentration unit: uM)
concentration: 1
  difference: 0.0355
concentration: 2.5
  difference: 0.0288
concentration: 5
  difference: 0.0297
concentration: 10
  difference: 0.0546
concentration: 20
  difference: 0.086

## COc1cc([C@@H]2c3cc4c(cc3[C@@H](O[C@@H]3O[C@@H]5CO[C@@H](C)O[C@H]5[C@H](O)[C@H]3O)[C@H]3COC(=O)[C@H]23)OCO4)cc(OC)c1O (concentration unit: uM)
concentration: 1
  difference: 0.0162
concentration: 2.5
  difference: 0.042
concentration: 5
  difference: 0.0775
concentration: 10
  difference: 0.0738
concentration: 20
  difference: 0.0983

## Cc1[nH]c2ccccc2c1CCNCc1ccc(/C=C/C(=O)NO)cc1 (concentration unit: nM)
concentration: 10
  difference: 0.13
concentration: 50
  difference: 0.783
concentration: 100
  difference: 1.09
concentration: 250
  difference: 1.19
concentration: 500
  difference: 1.16

## COc1cccc2c1C(=O)c1c(O)c3c(c(O)c1C2=O)C[C@@](O)(C(=O)CO)C[C@@H]3O[C@H]1C[C@H](N)[C@H](O)[C@H](C)O1 (concentration unit: nM)
concentration: 25
  difference: -0.0232
concentration: 100
  difference: 0.0095
concentration: 250
  difference: 0.0862
concentration: 1000
  difference: 0.155
concentration: 2500
  difference: 0.202

## Cc1nc(Nc2ncc(C(=O)Nc3c(C)cccc3Cl)s2)cc(N2CCN(CCO)CC2)n1 (concentration unit: nM)
concentration: 25
  difference: 0.0391
concentration: 100
  difference: 0.111
concentration: 250
  difference: 0.137
concentration: 1000
  difference: 0.178
concentration: 2500
  difference: 0.156
